Our source for the growth values is PubChem BioAssay (NCI).

This is part of a sample that, as a whole, favours compounds with a hit. Of some 83,000 tested, about 20% had one in any assay.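 Negative percent growth values reflect cell death: -40 means 40% of the cells present at the start died, and -100 means all died.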 A number with no mark means an inactive call. Activity calls are given as the source filed them. The calls were made as follows: active = growth percent below 10; inactive = the rest.

Among the test systems are DU-145 prostate; K-562 leukemia; MALME-3M melanoma; MDA-MB-231 breast; RXF 393 renal; SF-268 CNS; SF-295 CNS; SF-539 CNS; UACC-257 melanoma; M14 melanoma; HCT-15 colon; HT29 colon; SNB-19 CNS; U251 CNS; PC-3 prostate; SK-MEL-5 melanoma; UACC-62 melanoma; LOX IMVI melanoma; SK-MEL-28 melanoma; SNB-75 CNS.
Holding throughout (test): NCI-60 one-dose screen, 48 h (100 = growth as untreated, 0 = no growth, -100 = all killed)
What all share (settings): 10 µM unless noted

With `COc1cc(/C=C2\C(=O)Nc3ccccc32)cc(OC)c1O`, the growth is 92.5% in the assay on DU-145 prostate; 7.58% (active) with K-562 leukemia; 118% with MALME-3M melanoma; 63.1% in the assay on MDA-MB-231 breast; 71.3% in the assay with RXF 393 renal; 78.3% in the assay on SF-268 CNS. The growth is 60.6% in the assay on SF-295 CNS; 68.8% with SF-539 CNS; 62.6% in the assay with UACC-257 melanoma; 53.6% with M14 melanoma; 61.6% with HCT-15 colon; 75.7% in the assay with HT29 colon. Besides, the growth with SNB-19 CNS is 83.7%; in the assay with U251 CNS it was 47%; with PC-3 prostate, 51.2%; with SK-MEL-5 melanoma it was 45.7%; in the assay on UACC-62 melanoma, 72.1%; in the assay on LOX IMVI melanoma, 36.5%. Besides, the growth in the assay on SK-MEL-28 melanoma is 90.3%.
Take `COc1ccc(C(=O)COc2cccc(/C=C3\CSc4ccc(C)cc4C3=O)c2)cc1`: the growth with DU-145 prostate was 109%; in the assay with K-562 leukemia it was 29.3%; in the assay with MALME-3M melanoma it was 98.2%; in the assay on MDA-MB-231 breast, 79.4%; in the assay on RXF 393 renal, 71.1%; with SF-268 CNS, 104%. Further, the growth in the assay on SF-295 CNS was 102%; in the assay on SF-539 CNS, 103%; with UACC-257 melanoma, 95.5%; in the assay with M14 melanoma it was 93.8%; with HCT-15 colon, 84.8%; in the assay on HT29 colon it was 101%. Besides, the growth with SNB-19 CNS is 97%; with SK-MEL-5 melanoma, 88.2%; in the assay on UACC-62 melanoma it was 75.2%; in the assay with LOX IMVI melanoma, 74.2%; in the assay with SK-MEL-28 melanoma, 120%.
Consider `O=C1c2c(c3c4cc(Br)ccc4[nH]c3c3ccc4ccccc4c23)C(=O)N1O`, for which the growth was 103% in the assay with DU-145 prostate; 71.6% in the assay with K-562 leukemia; 126% with MALME-3M melanoma; 81.7% in the assay on MDA-MB-231 breast; 103% in the assay on RXF 393 renal; 81.1% in the assay on SF-268 CNS. For the same compound, the growth in the assay on SF-295 CNS is 84.7%; in the assay on SF-539 CNS, 96.4%; in the assay with UACC-257 melanoma, 88.5%; in the assay on M14 melanoma it was 94.1%; in the assay on HCT-15 colon, 85.4%; in the assay on SNB-75 CNS it was 79.8%. In addition, the growth with SNB-19 CNS is 85.1%; with U251 CNS, 68.5%; in the assay on PC-3 prostate it was 79%; in the assay on SK-MEL-5 melanoma, 96.7%; in the assay on UACC-62 melanoma, 59.9%; in the assay on LOX IMVI melanoma, 67.8%. In the assay with SK-MEL-28 melanoma, the growth was 106%.
For `COc1ccc2nc(-n3nc(C)cc3C)c(-n3nc(C)cc3C)nc2c1`, the growth with DU-145 prostate is 128%; with K-562 leukemia it was 114%; in the assay with MALME-3M melanoma it was 108%; with MDA-MB-231 breast, 103%; in the assay on RXF 393 renal, 104%; with SF-268 CNS, 119%. In addition, the growth in the assay on SF-295 CNS was 98.7%; in the assay with SF-539 CNS, 107%; with UACC-257 melanoma, 119%; with M14 melanoma, 102%; with HCT-15 colon, 102%; in the assay on SNB-75 CNS it was 116%. Besides, the growth was 102% in the assay with SNB-19 CNS; 106% in the assay on U251 CNS; 105% in the assay with PC-3 prostate; 105% in the assay on UACC-62 melanoma; 101% in the assay on LOX IMVI melanoma; 107% in the assay on SK-MEL-28 melanoma.
Consider `O=c1oc2ccccc2cc1-c1csc(N/N=C/c2cc3ccccc3nc2Cl)n1`, for which the growth in the assay on DU-145 prostate is 87.6%; with K-562 leukemia, 108%; with MALME-3M melanoma, 103%; with MDA-MB-231 breast, 79.1%; in the assay with RXF 393 renal, 111%; with SF-268 CNS it was 106%. Also, the growth in the assay on SF-295 CNS was 97.8%; in the assay on SF-539 CNS, 96.1%; in the assay with UACC-257 melanoma, 115%; with M14 melanoma it was 115%; with HCT-15 colon, 101%; in the assay with HT29 colon it was 100%. For the same compound, the growth is 96.1% in the assay on SNB-19 CNS; 97.2% with U251 CNS; 95% in the assay with PC-3 prostate; 98.4% in the assay with SK-MEL-5 melanoma; 91.8% in the assay with UACC-62 melanoma; 101% in the assay with LOX IMVI melanoma. The growth in the assay on SK-MEL-28 melanoma was 102%.
On to `Cc1nn(-c2ccccc2)c2nc3nc4c(c(N)c3c(-c3ccc(Cl)cc3)c12)CCC4`, for which the growth with DU-145 prostate was 90.1%; with K-562 leukemia, 27.7%; in the assay on MALME-3M melanoma, 109%; with MDA-MB-231 breast it was 88.1%; with RXF 393 renal, 79.9%; with SF-268 CNS, 102%. Further, the growth with SF-295 CNS was 92.1%; in the assay on SF-539 CNS, 90%; with UACC-257 melanoma, 91.4%; with M14 melanoma, 98.6%; with HCT-15 colon it was 76.5%; with SNB-75 CNS it was 86.2%. Besides, the growth was 111% in the assay on SNB-19 CNS; 88.2% with PC-3 prostate; 99.4% in the assay on SK-MEL-5 melanoma; 102% in the assay with UACC-62 melanoma; 62.5% with LOX IMVI melanoma; 96.9% in the assay with SK-MEL-28 melanoma.
In the case of `CN(C)C(=S)SCN1C(=O)c2ccc([N+](=O)[O-])cc2S1(=O)=O`, the growth in the assay on DU-145 prostate was 94.3%; with K-562 leukemia, 77.8%; with MALME-3M melanoma it was 92.8%; in the assay on MDA-MB-231 breast it was 106%; in the assay with RXF 393 renal, 113%; with SF-268 CNS, 99.9%. In addition, the growth in the assay on SF-295 CNS was 101%; in the assay with SF-539 CNS it was 102%; with UACC-257 melanoma, 102%; in the assay with M14 melanoma it was 103%; with HCT-15 colon, 95.2%; with SNB-75 CNS, 99.9%. The growth is 94.3% with SNB-19 CNS; 101% in the assay on SK-MEL-5 melanoma; 92.2% in the assay with UACC-62 melanoma; 92.9% in the assay on LOX IMVI melanoma; 109% with SK-MEL-28 melanoma.
As for `COc1cc2nc(SCc3cc(OC)c(OC)c(OC)c3)n(-c3ccccc3OC)c(=O)c2cc1OC`, the growth is 81.8% with DU-145 prostate; 27.3% with K-562 leukemia; 63% in the assay with MALME-3M melanoma; 77.5% in the assay on MDA-MB-231 breast; 78.1% in the assay on RXF 393 renal; 69.9% in the assay with SF-268 CNS. The growth in the assay with SF-295 CNS is 73.8%; in the assay with SF-539 CNS, 89.9%; in the assay with M14 melanoma it was 77.1%; with HCT-15 colon it was 75.4%; with HT29 colon it was 66.6%; with SNB-75 CNS it was 62.8%. The growth in the assay with U251 CNS was 86.8%; in the assay on PC-3 prostate it was 61.1%; in the assay with UACC-62 melanoma, 72.5%; in the assay with LOX IMVI melanoma, 77.3%; in the assay with SK-MEL-28 melanoma it was 78.9%.
